# Test results reported in the supplement of paper PMC11417369.
# Whole data set: some 25,000 sequences, median “ln(normalized median fluorescence intensity)” near 7.1, cut for the highest 2% near 10. Many of the other results were omitted from the sample, so the highest values are more common in it than they were.
# System: PfSIP2 AP2 domain 1 (GST-tagged)
# Test: gcPBM binding intensity (ln(normalized median fluorescence intensity)); higher = stronger DNA binding
# How it was run: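 After 1 h on an Agilent 4 × 180k array of primer-extended double-stranded 36-bp intergenic genomic probes and negative controls, bound GST-tagged P. falciparum DNA-binding domains were detected with Alexa488 anti-GST antibody and scanned at 488 nm. The domains had been expressed in E. coli, and binding took place in 1× PBS with 1% milk, 0.2 mg/ml BSA, 0.5% salmon testes DNA and 0.03% Triton X-100. Binding intensity is the highest Masliner-normalised natural-log median intensity across replicate spots of either probe orientation.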
row,Sequence,gcPBM binding intensity (ln)
1,AGATATTTATTGAGTGCATGTTATAAAGGGAAAAAA [TGCATGCA_site88],10.3
2,TATATATTTATTAAATGTACATAACAAAAATGGTAT [XGTACX_site3577],7.41
3,ATATATATATATAGTGCACACATATAAAATATATAT [CACACA_site8884],10.1
4,ACATATATGTATAATACACACACTAATATATAATTG [CACACA_site1966],7.15
5,TGAACTCACGAGCACACACACACATATATATATATA [CACACA_site8248],9.18
6,ATGTAGAAGTAATGCACACATATGTATTTATATATA [CACACA_site5391],7.26
7,TGTAGAAATGGGTGCACACACATATAAAATCTATAT [CACACA_site7224],12.2
8,TACAAATATATATGCACACACATATCTGTATATGTG [CACACA_site5663],7.66
9,TAAGAAATAAATAGTACACACATAGACACACGCACA [CACACA_site6821],8
10,AAAATTAACGAGTGCACACATATTTAGATAAAATAC [CACACA_site2936],11.2
11,ATATATTTTAGGAGAGTGCATTTAATATTATTTAAT [GTGCAC_site9444],8.99
12,AGAATATATATAATAGTGCAATGTACAATGAACAAA [GTGCAC_site9577],8.01
13,CTTATTTTGTTATAAGTGCATTTTTTAAAATTTCTT,9.64
14,GTTTGAATATATCAGGTGCATTTATAATTCATATGA,10.5
15,AATATTACAATTTGGTGTACAGGTGCACATGCCTCA [XGTACX_site1730],11.5
16,ATAAGATAGGCATATACACACATTTATTTACAGATA [CACACA_site5754],6.87
17,AGTAATAGTTTGTGCACACTCAAGTATATCATATAT [CACACA_site4034],9.56
18,AACAAGTTGCATGGTGCACACATGTATATATATCTA [CACACA_site2548],11.6
19,AAAAAAAAAAAAAAAGTGCACTGAAAATATATTGAA [GTGCAC_site9395],10.9
20,TATGGAATAAATTTATCCATACATCTTATAACATAT [XGTACX_negctrl_site500],6.78

row,Sequence,gcPBM binding intensity (ln)
1,CTGTATAAAACCAATGCATGTAAATATATTAATATA [TGCATGCA_site511],7.06
2,TGTAGTCTGGAGAAACGTACATAGTATCTGGTAGCT [XGTACX_site2538],6.84
3,AAAAAAAAAATTTAGGTGCATACAAATAAATTATAT [GTGCAC_site9521],9.85
4,ATATATATTAATATTTGTACATAAAATTATTTCAAT [XGTACX_site5364],7.14
5,TTTTACGTGAGTAATACACACATATAAGTTTATATA [CACACA_site4120],6.74
6,ATATCAATTTTTGGTGGTACGTAGGAAGTTTCAGAA [XGTACX_site6881],7.4
7,TTTTATCATCTTTTTACATTATGTATAAATATTTTC [CACACA_negctrl_site206],6.99
8,ATATTACAAATATAATGTACAAAATATAAATATGCA [XGTACX_site8106],6.85
9,AATATTTATGGGTGCACACAAACATACAGATATATA [CACACA_site5810],12.1
10,ATCTCTACAAAGTGCACACACGTAAAAACATATATA [CACACA_site6046],10.8
11,TCTTATGAATATCCCCGTACACATATATTTCTTATA [XGTACX_site6877],7.22
12,CTATTGTTAAATATAATACACACGTTTTTAAAAATA [CACACA_site2183],6.97
13,TTTTCATTTGTGACAGTGCAAAATGTTATATTAAAA [GTGCAC_site9647],8.57
14,AACTCATAGGAGTGTGCACACAAAAAATTAAAAAAA [CACACA_site8996],9.24
15,TGTTTTATTTATTAAGCACACGCGATTTAAAAAATA [CACACA_site981],6.79
16,TTTGGATAAAAAATATGTACACACATATAGATATCT [XGTACX_site5660],6.9
17,TGAATATGTAAATGCACACCAAAAAAAAAAAAAAAA [CACACA_site3566],7.29
18,GGCATTTTATGAAGTAGTACCATAAATATTAAAGAT [XGTACX_site5287],7.32
19,ACTTGTTTTCAATGTAAAATACAATTTTCATTTATT [CACACA_negctrl_site435],7.08
20,AAAAAAAAAAAAGAAACACACATATATATATATATA [CACACA_site140],8.95

row,Sequence,gcPBM binding intensity (ln)
1,TATGTATGTTAGTGTGCACACATAAATATTATATAT [CACACA_site9121],9.26
2,TTTTGTTATTTTTTAGTGCATATAAAGGTTGTTAAG,8.64
3,TTATTTTTAATATCGGTGCAACAAAAAGGAAAAGAT [GTGCAC_site9482],9.64
4,TAATACCATTGTCATGCATGCACATTATTACTCTAA [TGCATGCA_site160],7.38
5,TTTTTTTTTTTTTGTTGTACCCATCATATATACATA [XGTACX_site4342],7.11
6,GAAATTTCCCATATTACACACATACTATGATATATA [CACACA_site5987],7.12
7,ATATCGTGTGCATTAACACACATTTATTTGAATAAA [CACACA_site7162],7.65
8,AAAAAAACATAACAAAATGAAACAAAACAAAAAGAA [GTGCAC_negctrl_site577],7.28
9,AAGGAAAAGTAAAGAAGTACTGTACCGCCAAAAAAA [XGTACX_site2607],6.98
10,ATATAAATATAGTGTGCACACACATAATATATATAT [CACACA_site8713],8.66
11,TATATATATATATGGGTGCATTTTTTTGTCCATGTA [GTGCAC_site9868],10.7
12,ATTTATATAAAGAATGTACACACAGAAATGCACCCA [CACACA_site8715],11.8
13,AACTCATAGCGGTGTGCACACAAAAAATTAAAAAAA [CACACA_site3033],8.94
14,TATTTATTTTTTTTTGTGCACTTAATATAATCTTAC,10.4
15,CATACACATTTCATATGTACATAGATTGAAGGGAAG [XGTACX_site116],7.21
16,ATAAAAAACTCAGAGCGTACATAATTTTTTCTATTT [XGTACX_site2803],7.24
17,ATATATATATATATTGTGCACAAAAAAAAATAAGCA,9.29
18,TTATATAAAGAATGTACACACAGAAATGCACCCACA [CACACA_site2282],12.2
